# Measured values from the supplement of paper PMC6555819.
# Columns and labels:
# Assay in all cases: PBM binding z-score (relative to random genomic background probes); higher = stronger binding; sequences stand for … in GC…GCGATTGACAGCGTAGAATGAAGG
# [1] = tested on: FXR:RXRa (NR concentration 270 nM, RXRa partner concentration 90 nM)
# Method in brief: (§1)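 Ligand-free nuclear receptor dimers were bound for 1 h to custom Agilent 4×180K protein-binding microarrays. Detection used antibodies against each partner (one per run). Binding z-scores rest on regression-normalized fluorescence, with random background probes as the reference.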
# [2] = tested on: LXRa:RXRa (NR concentration 270 nM, RXRa partner concentration 90 nM)
# Method in brief: as §1
# [3] = tested on: LXRa homodimer (NR concentration 270 nM)
# Method in brief: as §1
# [4] = tested on: LXRb:RXRa (NR concentration 270 nM, RXRa partner concentration 90 nM)
# Method in brief: as §1
# [5] = tested on: LXRb homodimer (NR concentration 270 nM)
# Method in brief: as §1
# [6] = tested on: PPARa:RXRa (NR concentration 270 nM, RXRa partner concentration 90 nM)
# Method in brief: as §1
# [7] = tested on: PPARg:RXRa (NR concentration 180 nM, RXRa partner concentration 90 nM)
# Method in brief: as §1
# [8] = tested on: PPARg:RXRa 270nM:90nM, anti-RXR (NR concentration 270 nM, RXRa partner concentration 90 nM)
# Method in brief: as §1
# [9] = tested on: PPARg:RXRa 30nM:10nM, anti-RXR (NR concentration 30 nM, RXRa partner concentration 10 nM)
# Method in brief: as §1
# [10] = tested on: PPARg:RXRa 90nM:30nM, anti-RXR (NR concentration 90 nM, RXRa partner concentration 30 nM)
# Method in brief: as §1
# [11] = tested on: PPARg:RXRa DBDmut IVT, anti-RXR (DBD mutation: RXRa K156A/R161A, NR concentration 270 nM, RXRa partner concentration 90 nM)
# Method in brief: as §1
# [12] = tested on: PPARg:RXRa IVT, anti-PPARg (NR concentration 270 nM, RXRa partner concentration 90 nM)
# Method in brief: as §1
# [13] = tested on: PPARg DBDmut:RXRa IVT, anti-PPARg (DBD mutation: PPARg1 K132A/R137A, NR concentration 270 nM, RXRa partner concentration 90 nM)
# Method in brief: as §1
# [14] = tested on: PPARg DBDmut IVT, anti-PPARg (DBD mutation: PPARg1 K132A/R137A, NR concentration 270 nM)
# Method in brief: as §1
# [15] = tested on: PPARg homodimer (NR concentration 180 nM)
# Method in brief: as §1
# [16] = tested on: PXR:RXRa (NR concentration 270 nM, RXRa partner concentration 90 nM)
# Method in brief: as §1
# [17] = tested on: PXR homodimer (NR concentration 270 nM)
# Method in brief: as §1
# [18] = tested on: RARa:RXR (NR concentration 270 nM, RXRa partner concentration 90 nM)
# Method in brief: as §1
# [19] = tested on: RARa homodimer (NR concentration 270 nM)
# Method in brief: as §1
# [20] = tested on: RARb:RXRa (NR concentration 270 nM, RXRa partner concentration 90 nM)
# Method in brief: as §1
Sequence,PBM binding z-score [1],PBM binding z-score [2],PBM binding z-score [3],PBM binding z-score [4],PBM binding z-score [5],PBM binding z-score [6],PBM binding z-score [7],PBM binding z-score [8],PBM binding z-score [9],PBM binding z-score [10],PBM binding z-score [11],PBM binding z-score [12],PBM binding z-score [13],PBM binding z-score [14],PBM binding z-score [15],PBM binding z-score [16],PBM binding z-score [17],PBM binding z-score [18],PBM binding z-score [19],PBM binding z-score [20]
TCTAGTAGATCAATAGAGGTTAAGAAAGTGCGCT,0.905,3.79,0.28,1.96,-0.599,1.98,0.362,1.7,2.76,2.4,1.7,0.843,-0.106,0.138,0.0842,3.18,0.411,1.81,0.23,0.908
TCGAGTAGGTTACCACTGGGGCATTCAGCTTTCT,-0.222,0.889,-0.872,0.314,-0.76,1.04,0.354,1.12,0.971,0.965,3.33,3.37,0.26,0.143,-0.498,-0.159,-1.14,0.0985,-0.786,0.833
ACTAGCAGGCCAAGTTTGGGTCGCTCAAACAAAG,-0.398,-0.635,-0.922,-0.551,-0.759,-0.185,-0.746,-0.638,-1.08,-1.15,0.683,0.332,-0.842,-0.527,-0.566,-0.33,-0.606,-0.147,-1.09,0.491
CCTCGCAGGCCAATCTGGGTCACTCAAGGCTTGA,0.68,1.48,-0.253,0.914,-0.638,3,1.74,2.28,-0.176,1.3,3.89,4.74,-0.647,-1.36,0.567,1.21,-0.402,1.75,-0.288,1.67
ATACCAAGGTGATCGTGAGGTCGGTGATACTAAC,0.882,0.302,0.1,0.211,-0.161,0.78,0.426,-0.213,-0.123,-0.222,0.199,1.12,-0.398,0.469,0.85,0.944,0.32,0.998,0.866,1.11
TTACCAAGGTGAGCTGAGGTCGTTGCTCCAACTC,1.27,1.21,-0.608,0.819,-1.17,1.42,-0.334,0.661,-0.351,0.141,1.08,2.12,-0.398,-1.21,-0.419,4.75,0.304,1.6,-0.876,1.74
GCGACTGGGGCAAAGCAGGTTATCATAAGGTTGG,0.502,0.29,-0.027,0.318,-0.831,1.41,1.29,1.17,-0.476,0.229,4.56,3.61,-0.685,-0.693,-0.345,0.44,-0.841,0.549,-0.943,0.894
CCTACTGGGCCATTCAGAGGTCATTGACCATATG,3.07,4.59,6.66,3.95,0.537,3.86,2.55,3.37,1.07,2.25,4.24,4.24,0.0159,0.229,2.02,4.93,2.23,4.52,0.388,3.17
TCATATAGGTAAACAGGTGAGAGTCCGTAAGTTA,0.963,0.822,0.145,0.682,0.166,2.04,2.39,3.16,3.77,3.41,4.89,4.22,0.855,1.05,0.708,0.6,0.674,0.689,1.25,0.677
TGTCAAAGTTCAAAGGAAACGTAAGTATCCACAC,6.34,5.91,3.73,3.56,1.37,4.94,7.64,7.15,4.84,6.6,-0.506,3.75,1.36,1.26,2.31,4.33,1.78,3.21,1.06,4.95
CCTAGCAGGCCAGGGTCACTGAAGCATTTCGCTT,2.08,1.76,-0.679,2.1,-1.29,3.35,0.613,1.95,-0.0383,1.16,0.0332,1.16,-1.43,-1.48,1.08,3.04,-0.468,3.83,-0.64,2.55
GCTGCTAGGTCAGATTGGTCAGCTAACGGGTACG,1.36,0.957,-0.166,0.562,-0.238,1.68,0.672,0.718,-0.273,0.427,2.72,2.3,-0.411,-0.686,0.271,0.33,-0.223,0.855,-0.468,3.27
AGAACGATGGCACGCTGAGTTGATAGCAGAGTAG,-0.77,-0.938,-0.952,-0.881,-1.06,-0.687,0.523,-0.439,-0.196,-0.443,-0.571,-0.274,0.264,-0.833,0.102,-0.552,-0.384,-0.792,-0.387,-0.628
GCATATAGGTAATACAAGGTGAGAGTCCGATTGT,0.288,0.937,-0.139,0.0719,-0.459,0.92,1.14,1.19,0.605,0.684,4.28,3.14,1.33,0.73,0.397,0.114,0.184,1.59,0.608,0.335
